Screening results as filed in PubChem.
An excerpt weighted towards active compounds, which were near 27% of everything screened.
CYP2C9 activ – human CYP2C9 activators, primary screen, biochemical, luminescence; Cytochrome P450 2C9 (Homo sapiens), P11712; recombinant CYP2C9, luciferin-H conversion; hits give high values; factor 1 = untreated enzyme, 0 = blocked; activation factor at 5 µM; 96,000 compounds, 1.4% hits; AID 1024, 2008;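 active = activation factor of 2 or more for CYP2C9 at a 5 µM dose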;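 also: 0 = sulfaphenazole-blocked wells and 1 = vehicle-only wells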
Target sequence (P11712 whole entry, looked up): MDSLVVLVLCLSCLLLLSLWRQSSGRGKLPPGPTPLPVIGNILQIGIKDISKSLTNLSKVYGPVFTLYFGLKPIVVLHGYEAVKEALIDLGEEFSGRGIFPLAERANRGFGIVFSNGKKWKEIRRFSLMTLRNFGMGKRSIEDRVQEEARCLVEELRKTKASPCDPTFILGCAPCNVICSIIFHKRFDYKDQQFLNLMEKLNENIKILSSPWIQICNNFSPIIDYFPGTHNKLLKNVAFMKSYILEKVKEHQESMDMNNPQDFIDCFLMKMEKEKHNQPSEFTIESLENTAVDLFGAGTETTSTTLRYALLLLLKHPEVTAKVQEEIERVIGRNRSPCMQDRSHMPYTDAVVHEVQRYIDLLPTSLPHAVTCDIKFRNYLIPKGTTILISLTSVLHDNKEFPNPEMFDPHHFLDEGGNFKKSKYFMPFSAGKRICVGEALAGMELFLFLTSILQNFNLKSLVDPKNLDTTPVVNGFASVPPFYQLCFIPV
Cav3 T inh – Cav3.2 calcium influx blockers – cell-based, Fluo-4 calcium fluorescence, FDSS, MLSMR library, primary screen. B-score at 10 µM. AID 449739, 2010. Cav3.2-expressing cells; hits give low values. 100,000 compounds, 4% hits;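 active = single-dose well whose peak fluorescence ratio is a statistical outlier from its plate by either plate-standardised score or position-corrected B-score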
CYP2C19 inhib – blockers of cytochrome P450 2C19 activity – biochemical, luminescence, ADME assay, primary screen; P33261; CYP2C19 Supersomes, luciferin-H EGE luminescence, 30 min; inhibition, % at 5 µM; 96,000 compounds, 21% hits;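 active = CYP2C19 inhibition above a set limit at 5 µM in the primary screen, cut at about 50% in these data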;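 also: plate controls were negative control wells for no effect and 2.5 mM tranylcypromine positive control for full effect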
CYP2C19 act – human CYP2C19 activators, primary screen, biochemical, luminescence; 96,000 tested, under 10 active; activation factor at 5 µM; recombinant CYP2C19, luciferin-H EGE luminescence; hits give high values; 0 = fully inhibited enzyme, 1 = untreated enzyme;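 active = activation factor of at least 2 at 5 µM in the primary screen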;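 also: 0 = wells with 2.5 mM tranylcypromine and 1 = vehicle-only wells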
CYP2C9 inh – blockers of cytochrome P450 2C9 activity – biochemical, luminescence, ADME assay, primary screen; P11712; CYP2C9 Supersomes, luciferin-H conversion; inhibition, % at 5 µM; 96,000 compounds, 20% hits; AID 777, 2007;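 active = blocking of liver enzyme CYP2C9 beyond about 50% at 5 µM, limit read from the data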
The depositor's hits bear a star; / = no result shown.

SMILES	CYP2C9 activ	Cav3 T inh	CYP2C19 inhib	CYP2C19 act	CYP2C9 inh
COc1cccc(C(=O)CSc2nnc(CNS(=O)(=O)c3ccc(C)cc3)n2C)c1	1	0.568	-1.5	1	2.2
COc1ccc(C2CC(c3ccccc3)Nc3nc(NC(=O)c4cccs4)nn32)cc1 (stereo unspecified)	0.8	-1.79	-4.5	1	24.6
O=S(=O)(c1ccccc1)c1cnc(-c2cccnc2)nc1-c1ccccc1	0.9	/	7.9	0.9	13.0
CCc1nnc(NC(=O)CSc2nnc(-c3ccccc3O)n2CC)s1	0.2	-4.83	75.9*	0.2	76.8*
O=C(Cc1c[nH]c2ccccc12)Nc1nccs1	0.8	-2.41	54.6*	0.5	20.7
CN1/C(=C\C(=O)COC(=O)C2COc3ccccc3O2)C(C)(C)c2ccccc21 (stereo unspecified)	1	-0.0029	-1.0	1	2.6
CCCOc1nc(N)c(C#N)c(-c2ccccc2F)c1C#N	0.9	-0.265	38.1	0.6	5.6
O=S(=O)(Nc1ccc(-c2csc(-c3ccccc3)n2)cc1)c1ccc(F)cc1	0	-0.019	7.5	0.9	97.2*
CCOC(=O)CSc1cc(=O)n(C)c2cc(Cl)ccc12	0.5	/	63.6*	0.4	50.6*
CCCCN(C)C1=Nc2cccc3cccc1c23	1.1	/	9.5	0.9	-6.2
COc1ccc(CCN2C(=O)C3C4C=CC(C3C2=O)C2C(=O)N(CCc3ccc(OC)c(OC)c3)C(=O)C42)cc1OC (stereo unspecified)	0.7	-2.12	19.7	0.8	31.2
COc1ccc(S(=O)(=O)Nc2cc(C)nn2-c2ccccc2)cc1	0	-0.489	18.1	0.8	97.9*
Cc1oc2c(CN3CCOCC3)c(O)ccc2c(=O)c1-c1ccc(Br)cc1	0.5	-0.321	26.0	0.7	54.3*
CCOc1ccccc1NS(=O)(=O)c1ccc(OC)c(OC)c1	/	0.0324	/	/	/
CC1(C)Cc2c(sc3c2c(=N)n(Cc2ccco2)c(=O)n3Cc2ccc(F)cc2)CO1	0.8	-2.5	9.8	0.9	24.2
CCOc1ccc(Cc2nc(N)nc(N)n2)cc1	/	0.616	/	/	/
O=C(NCC1CCCO1)c1sc(=S)n2c1[nH]c(=O)c1ccc(C(=O)N3CCCCC3)cc12 (stereo unspecified)	0.1	-0.459	9.1	0.9	86.5*
CCC(C)NC(=O)c1c(C)cc(=O)oc1C (stereo unspecified)	1.2	0.118	-13.1	1.1	-21.1
CC(=O)OC(/C(O)=C(\C#N)c1nc2ccccc2[nH]1)c1ccccc1 (stereo unspecified)	0.3	0.338	34.3	0.7	65.9*
Cc1nc(NCCc2ccccc2)c2oc3ccccc3c2n1	0.5	-1.85	31.0	0.7	48.5
Cc1cc(C(=O)CN2C(=O)NC3(CCCCC3)C2=O)c(C)n1Cc1ccc2c(c1)OCO2	0.8	-2.14	14.6	0.9	24.8
CC(C)(C)c1cc(/C=N/NC(=O)Cc2nc3ccccc3[nH]2)cc(C(C)(C)C)c1O	0	-7.63*	92.9*	0.1	99.3*
COC(=O)[C@H](CC(C)C)NC(=O)NC1CCCCC1C (stereo partly specified)	0.8	-0.653	25.4	0.7	23.2
COc1ccccc1NC(=O)COc1ccc(CO)cc1Cl	0.1	-0.109	97.0*	0	92.4*
COc1ccc(N2CCCCn3c2nc2c3c(=O)n(C)c(=O)n2C)cc1	0.6	1.24	32.1	0.7	36.4
SMILES	CYP2C9 activ	Cav3 T inh	CYP2C19 inhib	CYP2C19 act	CYP2C9 inh
CCCCNC(=S)NNC(=O)c1nn(C)cc1Cl	/	-0.0696	/	/	/
Cc1ccc(NC(=O)c2ccc(CSc3nnnn3C)cc2)cc1	0.8	0.61	16.5	0.8	21.3
CC(=O)Oc1ccc2ccccc2c1C(NC(=O)Cc1ccccc1)c1ccccc1Cl (stereo unspecified)	0.5	-2.2	63.1*	0.4	48.1
COc1ccc(-n2cnnc2SCC(=O)NC2CCS(=O)(=O)C2)cc1 (stereo unspecified)	1.2	0.553	-18.4	1.2	-23.3
Cc1ccc(-n2nc3c(c2NC(=O)c2cccs2)CSC3)cc1	0.3	-6.26*	22.0	0.8	71.8*
CC(C(=O)Nc1cccnc1)N1C(=O)C2C3C=CC(C3)C2C1=O (stereo unspecified)	1	1.07	3.5	1	-0.4
O=C(c1ccc(F)cc1)N1CCN(C2CC3CCC2C3)CC1 (stereo unspecified)	1	0.218	75.6*	0.2	-1.8
O=C(CCSc1ccccc1)NC1CCCC1	0.9	0.559	82.8*	0.2	6.3
CCOC(=O)CC(=O)CSc1nc2c(sc(=S)n2-c2ccccc2)c(=O)[nH]1	0.3	-2.66	3.7	1	65.8*
COc1ccc(C(c2c[nH]c3ccccc23)c2c[nH]c3ccccc23)cc1O	0	-0.0477	94.6*	0.1	100.3*
C[C@@H](O)C1NC(=O)[C@H](CCCCN)NC(=O)c2cc([N+](=O)[O-])cc(I)c2NCCC[C@@H](C(N)=O)NC1=O (stereo partly specified)	/	0.309	/	/	/
C=CCc1cccc2cc(C(=O)NCc3cccnc3)c(=O)oc12	0.9	0.838	70.3*	0.3	12.9
O=C(Nc1cccc(Cl)c1)ON=C1c2ccccc2-c2ccccc21	0.4	-0.0908	11.3	0.9	62.7*
Cn1ncc(N=Cc2ccc([N+](=O)[O-])cc2)c1C(=O)N1CCOCC1	1.3	0.748	-26.2	1.3	-33.1
Cc1csc(NC(=O)C2CCCN(S(=O)(=O)c3cnc[nH]3)C2)n1 (stereo unspecified)	0.9	0.745	-0.5	1	12.8
CCOc1cc(-c2c(C#N)c(N)nc3c2CCCC3)ccc1O	0.6	-0.229	60.7*	0.4	35.9
Clc1ccc(Cc2noc(CN3CCN(c4ccccc4)CC3)n2)c(Cl)c1	0.9	-3.76	11.3	0.9	14.5
Cc1ccc2c(c1)N(C(=O)NC1CCCCC1)C(C)(C)CC2C (stereo unspecified)	0.7	-2.16	71.6*	0.3	33.3
CCSc1nnc(NC(=O)COc2cccc3ccccc23)s1	0.4	-1.36	21.7	0.8	56.9*
C=CCNc1nc(-c2ccc(OC)cc2OC)cs1	1.1	-1.5	57.3*	0.4	-8.2
COC(=O)c1ccc(CSc2nnnn2C)o1	0.9	0.63	28.8	0.7	7.1
Cc1cc(C(=O)NCCCN2CC(C)CC(C)C2)n(-c2ccccc2)n1 (stereo unspecified)	1	0.982	-7.4	1.1	-2.9
COc1ccccc1CNC(=O)CN(C)CC(=O)Nc1cccc(F)c1	0.2	2.44	92.5*	0.1	84.9*
CC(=O)Nc1ccc(Nc2ncnc3c2cnn3-c2ccc(C)cc2C)cc1	0.5	0.771	54.3*	0.5	51.6*
COc1ccc(-n2c(SCC(=O)Nc3cc(C)on3)nc3ccc(O)cc3c2=O)cc1OC	0.7	-1.48	11.1	0.9	30.3
COC(=O)c1ccc(-c2nc3cc(Cl)c(N)cc3s2)cc1	0.9	-0.644	59.5*	0.4	10.8
CC(C)C1COC(c2cccc3ccccc23)=N1 (stereo unspecified)	/	0.277	/	/	/
COc1ccc(C2CC(O)(C(C)(C)O)NO2)cc1 (stereo unspecified)	0.9	-0.761	5.7	0.9	13.0
CCc1ccccc1N1C(=O)C2CC=CCC2C1=O (stereo unspecified)	1.2	-1.09	19.9	0.8	-18.7
Cc1ccc(CNC(=O)C2CCN(S(=O)(=O)c3c(C)noc3/C=C/c3ccco3)CC2)cc1	0.4	-3.58	14.5	0.9	57.2*
